In PubChem BioAssay (NCI):
“And” between values parts separate entries of the source, which are not always exact repeats. Equal entries are not always repeated. This is part of a sample that, as a whole, favours compounds with a hit. Of some 83,000 tested, about 20% had one in any assay.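 Single-dose data. Exposure time 48 hours. Values below 10 considered active.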 A structure can be active in one record and inactive in another. The source made the active and inactive calls.

Legend:
Experiment in all cases: NCI-60 one-dose screen, 48 h (100 = growth as untreated, 0 = no growth, -100 = all killed)
Settings in all cases: 10 µM unless noted
NCI-H23 lung = test system: NCI-H23 lung
NCI-H226 lung = test system: NCI-H226 lung
NCI-H322M lung = test system: NCI-H322M lung
HOP-62 NSCLC = test system: HOP-62 NSCLC
NCI-H460 lung = test system: NCI-H460 lung
HOP-92 NSCLC = test system: HOP-92 NSCLC
NCI-H522 lung = test system: NCI-H522 lung
A549/ATCC NSCLC = test system: A549/ATCC NSCLC
786-0 renal = test system: 786-0 renal
DU-145 prostate = test system: DU-145 prostate
K-562 leukemia = test system: K-562 leukemia
MALME-3M melanoma = test system: MALME-3M melanoma
MDA-MB-231 breast = test system: MDA-MB-231 breast
RXF 393 renal = test system: RXF 393 renal
SF-268 CNS = test system: SF-268 CNS
SF-295 CNS = test system: SF-295 CNS
SF-539 CNS = test system: SF-539 CNS
UACC-257 melanoma = test system: UACC-257 melanoma
M14 melanoma = test system: M14 melanoma
COLO 205 colon = test system: COLO 205 colon

SMILES	growth (NCI-H23 lung)	growth (NCI-H226 lung)	growth (NCI-H322M lung)	growth (HOP-62 NSCLC)	growth (NCI-H460 lung)	growth (HOP-92 NSCLC)	growth (NCI-H522 lung)	growth (A549/ATCC NSCLC)	growth (786-0 renal)	growth (DU-145 prostate)	growth (K-562 leukemia)	growth (MALME-3M melanoma)	growth (MDA-MB-231 breast)	growth (RXF 393 renal)	growth (SF-268 CNS)	growth (SF-295 CNS)	growth (SF-539 CNS)	growth (UACC-257 melanoma)	growth (M14 melanoma)	growth (COLO 205 colon)
N/C(=N\N=C\c1ccc2c(c1)OCO2)N/N=C\c1ccc2c(c1)OCO2	109% (inactive) and 89% (inactive)	106% (inactive) and 108% (inactive)	108% (inactive) and 101% (inactive)	115% (inactive) and 101% (inactive)	104% (inactive) and 69.4% (inactive)	99.8% (inactive)	119% (inactive) and 108% (inactive)	107% (inactive) and 108% (inactive)	103% (inactive) and 88.6% (inactive)	110% (inactive) and 83.9% (inactive)	90.1% (inactive)	92.7% (inactive)	107% (inactive) and 90.4% (inactive)	110% (inactive)	101% (inactive) and 76.2% (inactive)	114% (inactive) and 121% (inactive)	109% (inactive) and 113% (inactive)	110% (inactive) and 97% (inactive)	100% (inactive) and 59.7% (inactive)	–
O=C(Nc1cccc(Cl)c1)c1cc2ccccc2cc1O	4.9% (active) and 9.55% (active)	45.8% (inactive) and 40.6% (inactive)	15% (inactive) and -3.24% (active)	37.7% (inactive) and 15.1% (inactive)	5.98% (active) and 5.93% (active)	-30.8% (active) and -32.5% (active)	1.12% (active) and 2.91% (active)	20.7% (inactive) and 9.25% (active)	53.6% (inactive) and 17.3% (inactive)	22.1% (inactive) and 25.1% (inactive)	25.8% (inactive) and 10.5% (inactive)	2.77% (active) and -9.95% (active)	27% (inactive) and -1.46% (active)	18% (inactive) and 33% (inactive)	21.2% (inactive) and 24.4% (inactive)	13.5% (inactive) and 62.2% (inactive)	28.4% (inactive) and 11.7% (inactive)	5.37% (active) and -16.3% (active)	48.4% (inactive) and 18.2% (inactive)	–
COc1ccc2ccccc2c1/C=N/N1CCCCC1	97.2% (inactive)	102% (inactive)	105% (inactive)	101% (inactive)	109% (inactive)	67.8% (inactive)	86.9% (inactive)	95.7% (inactive)	96.1% (inactive)	108% (inactive)	91.5% (inactive)	–	99.4% (inactive)	100% (inactive)	–	96.4% (inactive)	89.5% (inactive)	99.7% (inactive)	108% (inactive)	102% (inactive)
COc1cc2nc(N3CCC[C@@H](NC(=O)C4COc5ccccc5O4)C3)nc(N)c2cc1OC (stereo partly drawn)	99.6% (inactive) and 99.7% (inactive)	102% (inactive) and 99.7% (inactive)	96.1% (inactive) and 102% (inactive)	107% (inactive) and 102% (inactive)	105% (inactive) and 107% (inactive)	87% (inactive) and 83% (inactive)	96.4% (inactive) and 93.9% (inactive)	95.7% (inactive) and 93.9% (inactive)	97.4% (inactive) and 96.9% (inactive)	107% (inactive) and 108% (inactive)	97.1% (inactive) and 94.1% (inactive)	101% (inactive) and 109% (inactive)	104% (inactive) and 106% (inactive)	105% (inactive) and 88.6% (inactive)	105% (inactive) and 103% (inactive)	–	104% (inactive) and 101% (inactive)	93.5% (inactive) and 92% (inactive)	105% (inactive) and 101% (inactive)	108% (inactive) and 107% (inactive)
CCN(CC)C(=S)SSC(=S)N(CC)CC	91% (inactive) and 111% (inactive)	86.5% (inactive) and 104% (inactive)	84.8% (inactive) and 102% (inactive)	82.1% (inactive) and 88.7% (inactive)	62.4% (inactive) and 111% (inactive)	90.4% (inactive) and 110% (inactive)	58.1% (inactive) and 88.8% (inactive)	85.5% (inactive)	91.2% (inactive) and 91.7% (inactive)	83.4% (inactive) and 109% (inactive)	54.6% (inactive) and 80.5% (inactive)	61.2% (inactive) and 113% (inactive)	81.6% (inactive) and 102% (inactive)	105% (inactive) and 131% (inactive)	88.1% (inactive) and 95.7% (inactive)	78.5% (inactive) and 103% (inactive)	91.5% (inactive) and 92.8% (inactive)	69.7% (inactive) and 69.5% (inactive)	66.8% (inactive) and 92.4% (inactive)	82.9% (inactive) and 106% (inactive)
O=[N+]([O-])c1ccc(/C=N\NC(=S)Nc2ccc(F)cc2)cc1	101% (inactive) and 88.3% (inactive)	105% (inactive) and 91.1% (inactive)	86.6% (inactive) and 97.9% (inactive)	105% (inactive) and 94.6% (inactive)	95.3% (inactive) and 87% (inactive)	107% (inactive) and 75.7% (inactive)	95% (inactive) and 104% (inactive)	82.1% (inactive) and 90.9% (inactive)	105% (inactive) and 98.5% (inactive)	102% (inactive) and 87.1% (inactive)	104% (inactive)	92.6% (inactive)	77.5% (inactive) and 77.6% (inactive)	98% (inactive) and 105% (inactive)	102% (inactive) and 99.8% (inactive)	102% (inactive)	102% (inactive) and 58.6% (inactive)	91.4% (inactive) and 104% (inactive)	113% (inactive) and 96.8% (inactive)	–
CCN(CC)CCC(CNc1ccnc2cc(Cl)ccc12)c1ccc(OC)cc1 (stereo not drawn)	72.4% (inactive) and 66.1% (inactive)	97.2% (inactive) and 95.5% (inactive)	60.4% (inactive) and 64.8% (inactive)	83.4% (inactive) and 77.7% (inactive)	70.1% (inactive) and 62.9% (inactive)	47.3% (inactive) and 59.4% (inactive)	25.8% (inactive) and 20.3% (inactive)	78.9% (inactive) and 88.3% (inactive)	62.1% (inactive) and 73.7% (inactive)	84.7% (inactive) and 96.7% (inactive)	6.83% (active) and 1.92% (active)	-69.1% (active) and -65.7% (active)	33.1% (inactive) and 44.1% (inactive)	33.6% (inactive) and 38.1% (inactive)	75.9% (inactive) and 76.8% (inactive)	46.5% (inactive) and 1.95% (active)	-80.6% (active) and -66.8% (active)	-70% (active) and -74.4% (active)	-60.3% (active) and -78.3% (active)	33.3% (inactive) and -41.5% (active)
NS(=O)(=O)c1cc2c(cc1Cl)NC(C(Cl)Cl)NS2(=O)=O (stereo not drawn)	120% (inactive) and 106% (inactive)	108% (inactive) and 99.3% (inactive)	98.8% (inactive) and 101% (inactive)	104% (inactive) and 122% (inactive)	110% (inactive) and 114% (inactive)	96.3% (inactive)	96.7% (inactive) and 104% (inactive)	80.9% (inactive) and 106% (inactive)	87.6% (inactive) and 104% (inactive)	108% (inactive) and 112% (inactive)	97% (inactive) and 93.9% (inactive)	107% (inactive)	105% (inactive) and 108% (inactive)	112% (inactive) and 128% (inactive)	107% (inactive) and 104% (inactive)	118% (inactive) and 111% (inactive)	104% (inactive)	84.4% (inactive) and 95% (inactive)	97.5% (inactive) and 107% (inactive)	109% (inactive) and 113% (inactive)
COc1ccc(-c2ncnc3c2ncn3C/C=C/CCl)cc1	63.6% (inactive) and 80.5% (inactive)	89.4% (inactive) and 81.5% (inactive)	100% (inactive) and 105% (inactive)	98.7% (inactive) and 95.9% (inactive)	67.5% (inactive) and 97.1% (inactive)	37.9% (inactive) and 62.9% (inactive)	48.5% (inactive) and 55.5% (inactive)	81.2% (inactive) and 75% (inactive)	70.2% (inactive) and 80% (inactive)	81.8% (inactive) and 112% (inactive)	67.2% (inactive) and 77.5% (inactive)	61.8% (inactive) and 49.7% (inactive)	88.8% (inactive) and 89.2% (inactive)	7.94% (active) and 42.6% (inactive)	87.7% (inactive) and 86.8% (inactive)	109% (inactive) and 92.6% (inactive)	75.9% (inactive) and 98.9% (inactive)	80.5% (inactive) and 77.7% (inactive)	70.9% (inactive) and 87% (inactive)	–
